Measured values as given in ChEMBL document CHEMBL1157539, “Thousands of chemical starting points for antimalarial lead identification” (Nature, 2010).

How the values were obtained:
Type in all cases: functional
Plasmodium falciparum [1] = assay: GSK_TCMDC: Inhibition of Plasmodium falciparum 3D7 in whole red blood cells, using parasite LDH activity as an index of growth. Test compounds present at 2uM
Plasmodium falciparum [2] = assay: GSK_TCMDC: Inhibition of Plasmodium falciparum Dd2 in whole red blood cells, using parasite LDH activity as an index of growth. Test compounds present at 2uM
HepG2 = assay: GSK_TCMDC: Percent inhibition of human HepG2 cell line. Test compounds present at 10uM.

Row | SMILES | Inhibition (Plasmodium falciparum [1]) | Inhibition (Plasmodium falciparum [2]) | Inhibition (HepG2)
1 | O=C(Nc1ccccc1)N(Cc1ccc(-c2cccc(CNC3CCCC3)c2)cc1)C1CCN(Cc2ccccc2)CC1.O=C(O)C(F)(F)F | 100% | 67% | 43%
2 | O=C(N/C(=C/c1cccc([N+](=O)[O-])c1)c1nc2ccccc2[nH]1)c1cccc(Br)c1 | 85% | 88% | 0%
3 | COc1ccc2nccc(N3CCC(CCNCc4ccc5c(n4)NC(=O)CO5)CC3)c2n1.Cl | 100% | 72% | 19%
4 | COc1cccc(NC(=O)Nc2ccc(-c3oc(C(=O)NCC(c4ccccc4)N(C)C)cc3-c3ccncc3)cc2)c1.O=C(O)C(F)(F)F (stereo unspecified) | 100% | 99% | 6%
5 | Cc1csc(-c2nonc2NC(=O)COc2ccccc2C(C)C)n1 | 90% | 85% | 14%
6 | CC(C)c1ccc(N2CCN(CCCCNC(=O)c3ccc(NC(=O)c4cc(Cl)cc(Cl)c4)cc3)CC2)cc1 | 100% | 86% | 12%
7 | CCOc1ccc2[nH]c(C)cc(=NN=Cc3ccncc3)c2c1 | 99% | 78% | 8%
8 | CC(C)N(Cc1ccccc1)C(=O)CN1C(=O)COc2ccc(S(=O)(=O)N3CCCCCC3)cc21 | 99% | 99% | 0%
9 | C[C@H](Cc1ccc(OCCCCCOc2ccc(C[C@@H](C)NC[C@H](O)c3cccc(Cl)c3)cc2)cc1)NC[C@H](O)c1cccc(Cl)c1.Cl | 99% | 100% | 99%
10 | Cc1ccc(C(=O)Nc2ccc(Cl)c(N3CCN(CCc4ccccc4)CC3)c2)cc1.O=C(O)C(F)(F)F | 90% | 14% | 17%
11 | Cn1cncc1CNCc1ccc(-c2cccc(-c3nc4ccccc4[nH]3)c2)cc1.O=C(O)C(F)(F)F | 100% | 92% | 19%
12 | CC1(C)N=C(N)N=C(N)N1OCCCc1ccccc1.Cl | 96% | 94% | 64%
13 | O=C(Nc1ccc(Cn2ncc(N3CCCNCC3)c(Cl)c2=O)cc1)Nc1cc(C(F)(F)F)cc(C(F)(F)F)c1.O=C(O)C(F)(F)F | 100% | 29% | 25%
14 | N#Cc1ccc(N2CCN(Cc3ccc(-c4ccc(-c5nc6cc(C(F)(F)F)ccc6[nH]5)s4)cc3)CC2)nc1.O=C(O)C(F)(F)F | 100% | 73% | 13%
15 | COc1ccc(-c2cc(C(=O)N[C@@H](CC3CCCCC3)C(=O)NC3CCCc4ccccc43)ccc2O)cc1 (stereo partly specified) | 98% | 97% | 7%
16 | O=C(Nc1ccc2c(c1)CN(Cc1ccc(N3CCCC3)o1)CCC2)c1ccoc1.O=CO | 89% | 76% | 4%
17 | COCCn1c(-c2nc(-c3ccc(F)cc3)cnc2N)nc2ccccc21 | 98% | 98% | 16%
18 | CC1CN(CC(O)Cn2c3ccc(Br)cc3c3cc(Br)ccc32)CC(C)O1 (stereo unspecified) | 100% | 100% | 0%
19 | Br.CC1(C)NC(N)=NC(=N)N1OCCCCOc1ccc(Cl)cc1C1CCCCC1 | 93% | 97% | 56%
20 | CC[C@H](C)CNC(=O)c1cncc(-c2cccc(CN3CCC(N4CCCC4)CC3)c2)c1.O=C(O)C(F)(F)F | 97% | 5% | 0%
21 | O=C(O)C(F)(F)F.OCC1CCN(Cc2ccc(-c3ccc(-c4nc5ccccc5[nH]4)cc3)cc2)CC1 | 100% | 84% | 37%
22 | COc1ccc2ccccc2c1C=NNc1ccnc2cc(Cl)ccc12 | 100% | 94% | 20%
23 | O=C(O)C(F)(F)F.O=[N+]([O-])c1cccc(CNC2CCN(Cc3ccc(Cl)c(Cl)c3)CC2)c1 | 100% | 71% | 5%
24 | Cl.O=C(NCc1ccc(C(=O)N2CCC(N3CCCCC3)CC2)cc1)c1cc(-c2cccc(C(F)(F)F)c2)ccc1O | 100% | 58% | 0%
25 | O=C(/C=C/c1ccc(Cl)c(Cl)c1)NCCCCCCN1CCCN(C(=O)Nc2cc(F)cc(F)c2)CC1 | 99% | 0% | 25%
26 | CO/C(=C\C=C\c1cc2cc(Cl)c(Cl)cc2[nH]1)C(=O)NCCCN1CCC(c2ccccc2)CC1 | 100% | 92% | 33%
27 | CC(C)COc1ccc2ccccc2c1CNCCCCCCNCc1c(OCC(C)C)ccc2ccccc12.CS(=O)(=O)O | 90% | 95% | 99%
